Reference: PubChem BioAssay (NCI)
Compounds without any hit were thinned out: in the full panel of roughly 83,000, 20% have a hit.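 In brief: 96-well plates, 48 h treatment, single concentration, percent growth endpoint.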 Unmarked numbers belong to inactive results. Activity calls are given as the source filed them.

System: ACHN renal
Experiment: NCI-60 one-dose screen, 48 h (100 = growth as untreated, 0 = no growth, -100 = all killed)
Settings: 10 µM unless noted
Description: Growth inhibition of the ACHN human tumor cell line is measured as a screen for anti-cancer activity. Cells are grown in 96 well plates and exposed to the test compound for 48 hours. Compounds are tested at a single concentration, which is 10^-5 M for most compounds. The reported endpoint is percent growth (GI% or GIPRCNT), where numbers from 0 - 100% represent growth inhibition, and numbers from -100% - 0 represent cell death. For example, a value of 40 represents 60% growth inhibition. A value of 0 means no net growth occurred over the course of the experiment. A value of -40 indicates 40% of cells at the beginning of the experiment died by the end of the experiment. A value of -100 means all cells are dead at the end of the experiment.
NCI-60 Human Tumor Cell Lines Screen was performed using the standard one-dose NCI protocol, which is described in more detail at https://dtp.cancer.gov/discovery_development/nci-60/default.htm.
Compounds with GIPRCNT values below 10 were considered active. Activity score was based on GIPRCNT using the following formula: […]
Score is 0 for GIPRCNT values of 100 or above, 50 for GIPRCNT values of 0, and 100 for GIPRCNT values of -100.

Compound | growth
CC(=O)Nc1ccc(S(=O)(=O)N2C(=O)CCC2C(=O)Nc2ccccc2)cc1 (stereo not given) | 30.4%
CCn1cc(C(=O)O)c(=O)c2cc(F)c(N3CCN(S(=O)(=O)c4ccc(OC)c(OC)c4)CC3)cc21 | 93%
Cc1c(C2=NNC(c3ccc4c(c3)OCO4)C2)[n+]([O-])c2ccccc2[n+]1[O-] (stereo not given) | 108%
CCOC(=O)/C=C\C(=O)NC(N)=O | 112%
COc1ccc(-c2nnc(COc3ccc(NS(=O)(=O)c4ccc(OC)cc4)cc3F)o2)cc1 | 72.1%
CCN1C(=O)N(CC)C2C1NN=c1s/c(=C\c3cccc(F)c3)c(=O)n12 (stereo not given) | 29.1%
COc1cc(C2CC(c3c(C)[n+]([O-])c4ccccc4[n+]3[O-])=NN2)cc(OC)c1OC (stereo not given) | 103%
COc1cccc2cc(-c3cc4ccccc4[nH]3)/c(=N/C(=S)Nc3ccccc3)oc12 | 41.2%
CCN(Cc1ccccc1)c1ccc(SC#N)cc1 | 63.5%
CN=S(=O)(NC(=O)c1ccc(Cl)cc1Cl)c1ccc(Br)s1 (stereo not given) | 102%
C=CCc1cc(Cl)cc2c(OC(C)=O)c(C(C)=O)c(-c3ccccc3)nc12 | 102%
CCn1cc(C(=O)O)c(=O)c2cc(F)c(N3CCN(S(=O)(=O)c4ccc(Cl)cc4Cl)CC3)cc21 | -54.6% (active)
COc1ccc(N=C2NN=C(c3ccc(F)cc3)CS2)cc1OC | 93.7%
CCOC(=O)c1cc(/C(=N\O)c2cc(OC)c(OC)c(OC)c2)n2c(C)cccc12 | 37.3%
O=C(O)c1ccc(-n2cc(CNc3ccc(C(F)(F)F)cc3)c(-c3ccccc3)n2)cc1 | 88.9%
CCCCCCCCCCCCCCCCC(Br)C(=O)O (stereo not given) | 96.6%
COc1cc(NCCCN=C(N)NC(N)=NC(C)C)c2ncccc2c1 | 94%
O=c1[nH]c2ccccc2cc1-c1nnc(Cc2ccccc2)o1 | 65.9%
Nc1c(C(=O)Nc2cccc(C(F)(F)F)c2)sc2nc3c(cc12)C(O)CCC3 (stereo not given) | 54.6%
CCCC(C(=O)OCC)C(C)OC(=O)OCC (stereo not given) | 107%

Compound | growth
CCOC(=O)CC/C(C)=N\Nc1ccc([N+](=O)[O-])cc1 | 36.8%
COc1cc(C(=O)CCCl)ccc1O | 96.9%
N#CC1=C(N)OC2=C(C(=O)CCC2)C1c1ccco1 (stereo not given) | 104%
Cc1cccc2cc(/C=C/C(=O)/C=C/c3ccc(Cl)cc3)c(=O)[nH]c12 | 60.5%
CS(=O)(=O)N(c1cc(-c2ccc3ncnc(Nc4cccc(Cl)c4)c3c2)cnc1Cl)S(C)(=O)=O | 11.7%
COc1ccc(/C=C2\C(=O)N(C(=O)c3csc(NC(C)=O)n3)N=C2C)cc1 | 107%
CCc1cccc(C)c1NC(=O)c1sc2nc3c(cc2c1N)C(=O)CCC3 | 51.9%
CNC(=O)c1cc(Oc2ccc3c(c2)sc2nc(-c4ccc(Cl)cc4)cn23)ccn1 | 79.3%
CN(C)C/C=C/C(=O)Nc1cc2c(Nc3cccc(Cl)c3F)ncnc2cc1OCCOC(F)F | 4.97% (active)
O=C1OC(c2ccccc2)=N/C1=C\c1ccc([N+](=O)[O-])cc1 | 102%
O=C(CCCn1c2c(sc3ccccc32)c(=O)n2nnc(-c3ccccc3)c12)NCCc1cnc[nH]1 | -19.4% (active)
Cc1ccc2nc(-c3c(N)n[nH]c3CCCO)[nH]c(=O)c2c1 | 115%
C=C1C(=O)O[C@H]2[C@H]1CC/C(COC(=O)NCCc1cccc(OC)c1)=C\CC[C@@]1(C)O[C@@H]21 | -9.71% (active)
CCOc1ccc(/C=C/C=N/NC(N)=S)cc1 | 80.2%
CC/C(=C(\c1ccc(O)cc1)c1ccc(OCCN(C)CCN(C)C(=O)CCC(=O)c2c(C)[nH]c(/C=C3\N=C(c4ccc[nH]4)C=C3OC)c2C)cc1)c1ccccc1 | 95.5%
CC(=O)OC[Si](C)(C)c1ccccc1 | 106%
COc1ccc(C2NC3=C(CCCC3)C(C#N)(C#N)C2(C#N)C#N)cc1 (stereo not given) | 37.1%
COc1ccc(Cn2cc(COc3cc(/C=C/C(=O)c4cc(OC)c(OC)c(OC)c4)ccc3OC)nn2)cc1 | 64.6%
COc1ccc(C(=O)/C=C/c2cccc([N+](=O)[O-])c2)c(OC)c1 | -43.5% (active)
NC(=O)c1ccc2c(c1)OCO2 | 109%
